Laboratory results reported in PubChem BioAssay AID1467 (National Center for Advancing Translational Sciences (NCATS), 2008).
Hit rate of the full screen: of about 230,000 compounds, fewer than 10 were called active. Calls follow the shape of the dose curve; as a rule, active = well fitted curve in the direction sought with a large enough effect; inconclusive = small, poorly fitted or top-dose-only effect, or effect the other way, or another doubt; inactive = no such curve, though single readings can be large or run the other way. These entries were drawn from the full list.

These compounds were tested against Alpha-galactosidase A (Homo sapiens) (UniProt P06280) (assay: qHTS Assay for Inhibitors of Human alpha-Galactosidase at pH 4.5.). Settings: purified enzyme, 4-MU-alpha-Gal fluorescence; series mostly up to 105 µM.
Source text: NIH Chemical Genomics Center [NCGC]
NIH Molecular Libraries Probe Production centers Network [MLPCN]
Assay Submitter (PI): Wei Zheng
Alpha-galactosidase is a homodimeric glycoprotein that hydrolyzes the terminal alpha-galactosyl moieties from glycolipids and glycoproteins. Deficiency of this enzyme results in Fabry Disease with progressive accumulation of globotriaosylceramide and other glycosphingolipids in vascular endothelial cells that causes renal failure, myocardial infarction and stroke, and premature death in patients. It has been reported that the improper folding and trafficking of alpha-galactosidase resulting from the genetic mutations may account for a significant numbers of Fabry patients. […] We optimized this alpha-galactosidase assay in 1536-well plate format for identifying the novel small molecule inhibitors with the structures other than the sugar analogs in order to develop the new pharmacological chaperones. Although this assay has the same protocol as PubChem AID 992, this is a separate project and, therefore, is published as a separate assay
NCGC Assay Protocol Summary:
This is a fluorogenic enzyme assay with 4-Methylumbelliferyl alpha-D-galactopyranoside as the substrate and human […] as the enzyme preparation. Upon the hydrolysis of this fluorogenic substrate, the resulting product, […]. 4-Methyllumbelliferone, can be excited at 365 nm and emits at 440 nm. This fluorescence which can be detected by a standard fluorescence plate reader. Data were normalized to the controls for basal activity (without enzyme) and 100% activity (with enzyme). In the AC50 values were determined from concentration-response data modeled with the standard Hill equation.
Assay buffer: 50 mM citric acid (titrated with potassium phosphate to pH 4.5), 0.005% Tween-20, pH 4.5. (pH 4.5 is an optimal condition for this enzyme assay)
1536-well assay protocol for the human alpha-galactosidase:
(1) Add 2 ul/well of enzyme (12 nM final)
(2) Add 23 nL compounds in DMSO solution. The final titration was 0.7 nM to 77 uM.
(3) Add 1 ul of substrate (400 uM final)
(4) Incubate at room temperature for 20 min.
(5) Add 2 ul stop solution (1M NaOH and 1M Glycine mixture, pH 10)
(6) Detect the assay plate in a ViewLux plate reader (PerkinElmer) with Ex=365 nm and Em=440nm.
Keywords: MLSMR, MLPCN, NIH Roadmap, qHTS, NCGC, : Alpha-galactosidase, Fabry Disease, pharmacological chaperone, chaperone therapy
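Also: 0% = full activity with enzyme and -100% = basal without enzyme.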

Chain of Alpha-galactosidase A (Homo sapiens) (P06280 whole entry, looked up): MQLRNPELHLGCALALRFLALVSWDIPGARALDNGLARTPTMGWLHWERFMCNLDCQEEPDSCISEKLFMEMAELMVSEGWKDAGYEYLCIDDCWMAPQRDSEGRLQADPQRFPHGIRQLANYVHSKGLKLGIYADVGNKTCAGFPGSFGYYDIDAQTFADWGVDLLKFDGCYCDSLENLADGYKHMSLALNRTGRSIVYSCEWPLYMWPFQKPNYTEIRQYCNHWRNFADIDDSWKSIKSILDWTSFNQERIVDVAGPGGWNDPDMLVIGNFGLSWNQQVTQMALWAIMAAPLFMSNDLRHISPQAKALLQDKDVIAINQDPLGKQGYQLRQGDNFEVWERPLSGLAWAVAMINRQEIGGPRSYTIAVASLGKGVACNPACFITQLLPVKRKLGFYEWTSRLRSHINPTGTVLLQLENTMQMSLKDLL

Activity change, negative = inhibition, inactive:
C=CC(C1=CC(=O)C=CC1=O)c1ccc(O)cc1 (configuration not stated)
Cc1nc(NC(=O)C2CCCCC2)sc1C
c1ccc(CN=C2Nc3ccccc3CS2)nc1
O=C(CSc1nnc(-c2ccncc2)n1-c1ccc(Cl)cc1)Nc1ccc(C(=O)O)cc1
C[C@H]1Cc2c(-c3ccccc3)nc3c(c2CO1)CN(C(=O)C1CC1)CC3
O=c1c2c(nc3cc(-c4cccc(Cl)c4)[nH]n13)CCCC2
CC(C)C1=CC2=CC[C@H]3[C@](C)(C(=O)O)CCC[C@]3(C)C2CC1 (some centres not stated)
COc1ccc(CCNC2=CC(=O)CC(C)(C)C2)cc1
O=C(CC(=O)N/N=C\c1cccc(Cl)c1Cl)NCc1ccccc1
COc1cc(NC(=O)c2cncc(-c3ccc(C#N)cc3)c2)cc(C(=O)Nc2cccc(C(F)(F)F)c2)c1
COc1cccc(-c2cc(=O)c3cc(NC(=O)c4ccc(C)cc4)ccc3[nH]2)c1
Cc1nc(-c2ccc(Cl)cc2)sc1C1(C)CC(c2ccccc2F)=NO1 (configuration not stated)
COc1ccc(/C=C2\NC(=O)[C@@H]3Cc4ccccc4CN3C2=O)cc1
CC(C)Cc1nc(Nc2ccc(S(=O)(=O)N3CCCC3)cc2)c2nnn(Cc3ccccc3)c2n1
NC(=O)COc1ccc(C23CC4CC(CC(C4)C2)C3)cc1
COc1ccc(OC)c(S(=O)(=O)Nc2cccc(-c3ccc4nncn4n3)c2)c1
COC(=O)C1=C(C(=O)OC)C(c2cc([N+](=O)[O-])ccc2O)c2sc(=O)[nH]c2S1 (configuration not stated)
CCCCNS(=O)(=O)c1ccc2nc(SCC(=O)Nc3cc(C)cc(C)c3)[nH]c2c1
CCOC(=O)C1=C(C)c2ccccc2OC1C(=O)OCC (configuration not stated)
O=C(COc1cc(Cl)c(Cl)cc1Cl)NC(=O)NC1CCCC1
COc1ccc(-c2c(C)cc3oc(=O)cc(-c4ccccc4)c3c2C)cc1C=O
CCCCCCCCCCCCN1C(=O)CSC1c1cccnc1 (configuration not stated)
C=C(C(C)=O)C(O)c1ccc([N+](=O)[O-])cc1 (configuration not stated)
C=CCOC(=O)NC(c1ccc(F)c(F)c1)C(C(=O)COC)C(=O)OC (configuration not stated)
COc1ccc(-c2nc3c(c4c2C[C@H](c2ccccc2)OC4)CN(C(=O)c2cccnc2)CC3)c(C)c1
COC(=O)C1(C(C)=O)CC2=CC[C@H]3C(=O)N(c4ccccc4)C(=O)[C@H]3[C@@H]2Cc2ccccc2[C@@H]1C[N+](=O)[O-] (some centres not stated)
Cc1cccc(-c2nc3ccccc3c(=O)n2NC(=O)Cc2ccc(Cl)cc2)c1
O=C(NCc1ccco1)O[C@@H]1C(=O)c2cc(Br)ccc2O[C@H]1c1ccc2c(c1)OCO2
O=C(O)CC(Cc1ccccc1)C(=O)Nc1ccc([N+](=O)[O-])cc1 (configuration not stated)
OC[C@H]1O[C@@H](n2cnc3c(N[C@H]4CC5CCC4C5)ncnc32)[C@H](O)[C@@H]1O (some centres not stated)
COc1cccc([C@@H]2Oc3ccc(Br)cc3C(=O)[C@H]2OC(=O)NCCc2ccc(OC)c(OC)c2)c1
CCOC(=O)C1C/C(=C\C(C)=O)c2cccc(C(F)(F)F)c2O1 (configuration not stated)
C/C(Nc1ccc2oc(=O)ccc2c1)=C1/C(=O)CC2[C@@H]1C2(C)C (some centres not stated)
O=C(NNC(=S)NC1CC2CCC1C2)c1ccc(Cl)cc1 (configuration not stated)
COc1cc(NC(=O)c2ccc3c(c2)OCO3)ccc1NC(=O)c1cccs1
CC(=O)Nc1ccc(NC(=O)CSc2ncnc3c2cnn3Cc2ccccc2)cc1
C=C1c2cccc(OC)c2O[C@H](C(=O)OCC)[C@@H]1CCCCCC
C=CCn1c2ccccc2c2nnc(SCc3[nH]c(=O)[nH]c3C(=O)CCCCC(=O)OCC)nc21
O=C(COC(=O)CNC(=O)c1ccccc1F)NCC(F)(F)F
COC(=O)C1=C(C(=O)OC)[C@@H]2N(C)c3ccccc3[C@@]23C[C@@H](C(=O)OC)N(S(=O)(=O)c2ccc(Br)cc2)C3=N1
O=C(NCCCN1CCOCC1)c1cc2c(s1)CCC2
CCOc1ccc(C2NC(=S)NC3=C2CCc2ccccc23)cc1 (configuration not stated)
COc1cc(OC)c2c(-c3cccc(-c4cccc(N)c4)c3)cc(=O)oc2c1
Cc1ccc(NC(=O)O[C@@H]2C(=O)c3cc(Br)ccc3O[C@H]2c2ccc3c(c2)OCO3)cc1Br
CC1=C(C)CC(C(=O)NNC(=O)c2ccccc2O)C(C(=O)O)C1 (configuration not stated)
O=S(=O)(Cc1noc(-c2ccc(OC(F)(F)F)cc2)n1)c1ccc(F)cc1
COc1cc(CNCCN(C)C)ccc1OCc1c(F)cccc1Cl
Clc1ccc(-c2csc(-c3ccncc3)n2)cc1
CCOc1cc(N2CCOCC2)c(OCC)cc1NC(=O)c1ccc(C)s1
NC1CCN(O)C1=O (configuration not stated)
COc1ccc(S(=O)(=O)N(C)C)cc1NC(=O)CSc1ncccn1
O=C(COc1ccccc1)N1CCN=C1SCc1cccc(F)c1
CC(=O)/C(C)=N/O
CCO[C@H]1OC(C(=O)N2CCN(Cc3ccccc3)CC2)=C[C@@H](c2cn(C(C)=O)c3ccccc23)[C@@H]1CCCO
C=C/C1=C/Cc2ccccc2[C@H](C[N+](=O)[O-])C(C(=O)OC)(C(=O)OC)C1
NNC(=O)c1oc2nc(-c3ccccc3)cc(-c3ccco3)c2c1N
S=C(NCCCc1cnc[nH]1)NCCCN(Cc1ccc(Cl)c(Cl)c1)c1ccc(Br)cn1
Cc1cccc([C@H]2[C@@H]3C=CC[C@@H](C)[C@@H]3C(=O)N2Cc2ccccc2)c1
CCN(CCn1cccn1)C(=O)CC1C(=O)NCCN1Cc1cccc(OC)c1OC (configuration not stated)
O=[N+]([O-])c1ccc(N2CCNCC2)cc1NCc1cccnc1
S=C(NNC(=S)NC1CC2C=CC1C2)NC1CC2C=CC1C2 (configuration not stated)
COC(=O)N1C(/C=C/C=C/c2ccc(OC)cc2)=Cc2ccccc2C1CC(C)=O (configuration not stated)
COc1ccc(C(=O)COC(=O)c2nn(C)c(=O)c3ccccc23)c(OC)c1
COc1cccc(NC(=S)NCc2ccco2)c1
Cn1c(SCC(=O)NC2CCCCC2)nnc1-c1ccc(N)cc1
COC(=O)C1=C(C(=O)OC)[C@@H]2N(C)c3ccccc3[C@@]23C[C@@H](C(=O)OC)N(S(=O)(=O)c2cccs2)C3=N1
CN1CCC(=NNC(=O)CN(c2cccc(Cl)c2)S(C)(=O)=O)CC1
NC(=O)CC(NC(=O)Cc1cccc2ccccc12)c1ccc(NCc2cc(F)ccc2F)c([N+](=O)[O-])c1 (configuration not stated)
N#Cc1cccc(CS(=O)(=O)c2nnnn2-c2cc(C(F)(F)F)cc(C(F)(F)F)c2)c1
Cc1cc(C(=O)COC(=O)CNC(=O)c2ccc(F)cc2)c(C)n1Cc1ccco1
OCCC1CN(Cc2ccc3nsnc3c2)CCN1C1CCCCC1 (configuration not stated)
Cc1cc(C)cc(N(CC(=O)NCCSCc2ccco2)S(C)(=O)=O)c1
CC1CCN(c2c(NCc3ccc(C(=O)NCc4ccccc4)cc3)c(=O)c2=O)CC1
CNC(=O)c1ccc(NC(=O)c2cccc(C(F)(F)F)c2)cc1
Nc1ccc(OCC(O)C[n+]2ccc(CCS(=O)(=O)[O-])cc2)cc1 (configuration not stated)
Cc1cccc2c1N(CCOc1ccccc1)C(=O)C2=O
CN1C(=O)/C(=C\c2ccc(-c3ccccc3)o2)SC1=S
C/C(=N\NC(=O)c1cccc(N2CCCC2=O)c1)c1ccc(N)cc1
CC(C)(C)Nc1c(-c2cccs2)nc2ccccn12
Cc1csc(-c2coc3cc(O[C@@H]4O[C@H](CO)[C@@H](O)[C@@H](O)[C@H]4O)ccc3c2=O)n1
c1ccc2c(c1)CSc1sccc1C2=C1CCNCC1
CC(=O)CC(c1ccccc1)C1C(=O)Oc2ccccc2C1=O (configuration not stated)
COC(=O)C1=C(C(=O)OC)[C@@H]2N(Cc3ccccc3)c3ccccc3[C@@]23C[C@@H](C(=O)OC)N(S(=O)(=O)c2ccc(C(F)(F)F)cc2)C3=N1
O=C(NCCN1CCOCC1)c1ccc2c(c1)N(Cc1ccc(Cl)cc1)CCS2
C/C=C(\C)C(=O)OC1C(OC(=O)C2(C)OC2C)c2cc3ccc(=O)oc3cc2OC1(C)C (configuration not stated)
CNC(=S)N1CCC(NC(=O)C(Cc2ccc(F)cc2)NC(C)=O)CC1 (configuration not stated)
Cc1oc2cc([N+](=O)[O-])c(O)c([N+](=O)[O-])c2c1C(=O)c1ccc(Br)cc1
CCc1ccc(NC(=O)C(=O)N/N=C(\C)CC(=O)NCCOC)cc1 3.4% [at 21.1 µM]
CCOc1ccc(NC(=O)c2ccc(CSc3nnnn3C)cc2)cc1
COC(=O)C1=C(C(=O)OC)[C@@H]2Nc3ccccc3[C@@]23C[C@@H](C(=O)OC)N(S(=O)(=O)c2ccc([N+](=O)[O-])cc2)C3=N1
COc1ccc(Nc2ncnc3ccc(OC)cc23)cc1
C[N+]1(CC(O)COc2ccccc2)CCN(C(=O)c2ccc([N+](=O)[O-])cc2)CC1 (configuration not stated)
C/C=C(\C)C(=O)O[C@H]1CC(C)=C2C(=O)C=C(C)C2[C@@H]2OC(=O)[C@@](C)(OC(=O)C=C(C)C)C21 (some centres not stated)
Cc1nc(SCc2ccc(F)cc2)c([N+](=O)[O-])[nH]1
C=CCN1C(=O)C(Cc2ccc(OCC)cc2)SC1=Nc1ccc(C(=O)O)cc1 (configuration not stated)
Cc1ccc(C)c(-n2nnnc2SCC(=O)c2c(N)n(C)c(=O)n(C)c2=O)c1
COc1ccc2c(c1)O[C@@H](c1ccc3c(c1)OCO3)[C@H](OC(=O)NCc1ccco1)C2=O
